Holding throughout (settings): 25 µM; exposure: 24-48 hpf
The test system of assay [1] is Danio rerio Tg(wt1b:EGFP) embryo, pronephros. The assay can be described thus: glomerular separation, fold change vs DMSO control; higher = glomeruli further apart (abnormal). In a few lines: (§1)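 In HEPES-buffered E3 with 0.003% PTU and 0.5% DMSO, dechorionated Tg(wt1b:EGFP) zebrafish embryos were exposed to 25 μM compound from 24 to 48 hpf at 28.5°C. Pronephroi were then imaged dorsally at 470 nm in 10 z-slices, in 96-well plates filled with agarose. On maximum projections, a Fiji macro turned 16 manually placed reference points into distances and angles, and values more than 2 SD from the feature mean were excluded. Features are fold changes relative to the mean of DMSO-treated embryos from the same day.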

For assay [2] the test system is unchanged. Description: glomerular width (mean of left and right), fold change vs DMSO control; higher = wider glomerulus. The procedure, abridged:
as §1

Assay [3] has the same test system. The assay can be described thus: fraction of imaged embryos annotated as normal kidney; higher = less nephrotoxic; extreme values may be limits of the assay. In a few lines: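 The value given is the share of embryos in each treatment scored as having a normal kidney. To obtain it, dechorionated Tg(wt1b:EGFP) zebrafish embryos were treated from 24 to 48 hpf at 28.5°C with 25 μM compound in 0.5% DMSO, in 5 mM HEPES-buffered E3 with 0.003% PTU. Pronephroi were imaged by widefield fluorescence (470 nm, 10 z-slices), and every embryo was annotated by hand from maximum projections.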

For assay [4] the test system is unchanged. Description: pronephric angle neck segment to proximal convoluted tubule (mean of left and right), fold change vs DMSO control; higher = larger pronephric angle. The procedure, abridged:
as §1

Where a name gives a salt, the structure may show the parent alone. ± gives the standard deviation or the standard deviation of the averaged measurements.

In turn, `CCCCOc1ccc(C(=O)CCN2CCCCC2)cc1` [Dyclonine hydrochloride] gave a glomerular separation in assay [1] of 0.982 ± 0.26. The compound also gave a glomerular width in assay [2] of 1.02 ± 0.071. In assay [3], the “fraction of imaged embryos annotated as normal kidney” value (“fraction of imaged embryos annotated” for short) amounted to 0.833. The “pronephric angle neck segment” value in assay [4] is 1.004 ± 0.0035.

For `NS(=O)(=O)c1cc2c(cc1Cl)N=CNS2(=O)=O` [Chlorothiazide], in assay [1], the glomerular separation was 0.855 ± 0.11. In assay [2], this compound showed a glomerular width of 1.07 ± 0.043. In addition, the “fraction of imaged embryos annotated” value in assay [3] turned out to be 0.75. For the same compound, in assay [4], the “pronephric angle neck segment” value stood at 0.99 ± 0.057.

Consider `O=C(NC(Cc1cc(=O)[nH]c2ccccc12)C(=O)O)c1ccc(Cl)cc1` (stereo unspecified) [Rebamipide], for which, in assay [1], the glomerular separation turned out to be 0.748 ± 0.25. In addition, the glomerular width in assay [2] is 0.942 ± 0.061. Also, the “fraction of imaged embryos annotated” value in assay [3] is 0.917. For the same compound, the “pronephric angle neck segment” value in assay [4] came to 0.972 ± 0.034.

`O=C(OCCOCCO)c1ccccc1Nc1cccc(C(F)(F)F)c1` [Etofenamate]: in assay [1], the glomerular separation came out at 3.04 ± 0.95. In assay [2], the glomerular width is 0.684 ± 0.026. Moreover, the “fraction of imaged embryos annotated” value in assay [3] was 0. Further, the “pronephric angle neck segment” value in assay [4] was determined as 1.75 ± 0.018.

On to `Cc1onc(-c2ccccc2)c1-c1ccc(S(N)(=O)=O)cc1` [Valdecoxib], for which, in assay [1], the glomerular separation was determined as 0.816 ± 0.3. The same compound displayed a glomerular width in assay [2] of 1.13 ± 0.019. Also, the “fraction of imaged embryos annotated” value in assay [3] was found to be 0.917. Also, the “pronephric angle neck segment” value in assay [4] worked out at 0.9437 ± 0.0089.

In turn, `CC(=O)OCC(=O)[C@@]1(OC(C)=O)[C@@H](C)C[C@H]2[C@@H]3C[C@H](F)C4=CC(=O)C=C[C@]4(C)[C@@]3(F)[C@@H](O)C[C@@]21C` [Diflorasone Diacetate] yielded a glomerular separation in assay [1] of 1.52 ± 0.52. This compound registered a glomerular width in assay [2] of 1.32 ± 0.052. In assay [3], the “fraction of imaged embryos annotated” value is 0.727. Also, the “pronephric angle neck segment” value in assay [4] is 0.973 ± 0.059.

Compound `CC(C)NCC(O)c1ccc(O)c(O)c1` (single isomer, unassigned; (-)) [(-)-Isoproterenol hydrochloride] displayed a glomerular separation in assay [1] of 0.881 ± 0.24. In addition, the glomerular width in assay [2] was 1.033 ± 0.0021. The “fraction of imaged embryos annotated” value in assay [3] stood at 0.833. In assay [4], the “pronephric angle neck segment” value was determined as 1.02 ± 0.021.

In the case of `Cc1scc2c1N(C(=O)CN1CCN(C)CC1)c1ccccc1NC2=O` [Telenzepine dihydrochloride], in assay [1], the glomerular separation amounted to 0.967 ± 0.17. Moreover, in assay [2], the glomerular width was found to be 0.937 ± 0.032. For the same compound, the “fraction of imaged embryos annotated” value in assay [3] worked out at 1. Besides, in assay [4], the “pronephric angle neck segment” value came to 0.963 ± 0.01.

In assay [1], `CN/C(=N\CCSCc1nc[nH]c1C)NC#N` [Cimetidine] came in with a glomerular separation of 1.02 ± 0.34. In assay [2], this compound yielded a glomerular width of 1.051 ± 0.0067. Also, in assay [3], the “fraction of imaged embryos annotated” value turned out to be 0.917. Also, in assay [4], the “pronephric angle neck segment” value came to 0.926 ± 0.062.

In the case of `CN1CCc2cccc3c2[C@H]1Cc1ccc(O)c(O)c1-3` [R(-) Apomorphine hydrochloride hemihydrate], the glomerular separation in assay [1] came to 0.765 ± 0.25. In assay [2], this compound displayed a glomerular width of 0.954 ± 0.018. Moreover, the “fraction of imaged embryos annotated” value in assay [3] came out at 0.833. Also, in assay [4], the “pronephric angle neck segment” value was found to be 0.933 ± 0.042.

`CCOC(=O)C(C)(C)Oc1ccc(Cl)cc1` [Clofibrate] came in with a glomerular separation in assay [1] of 2.62 ± 1.7. Also, in assay [2], the glomerular width worked out at 0.608 ± 0.044. In assay [3], the “fraction of imaged embryos annotated” value was determined as 0. In assay [4], the “pronephric angle neck segment” value was 1.66 ± 0.033.

In assay [1], `CC(C(=O)O)c1ccc(C(=O)c2ccccc2)s1` (stereo unspecified) [Tiaprofenic acid] came in with a glomerular separation of 1.58 ± 0.4. For the same compound, in assay [2], the glomerular width was 1.07 ± 0.067. Further, the “fraction of imaged embryos annotated” value in assay [3] was determined as 0.667. In addition, the “pronephric angle neck segment” value in assay [4] was 1.03 ± 0.015.

For `CC(=O)NS(=O)(=O)c1ccc(N)cc1` [Sulfacetamide sodic hydrate], the glomerular separation in assay [1] is 0.937 ± 0.25. The glomerular width in assay [2] amounted to 1.05 ± 0.057. For the same compound, in assay [3], the “fraction of imaged embryos annotated” value came to 1. For the same compound, the “pronephric angle neck segment” value in assay [4] was 0.9887 ± 0.0093.

Take `Cc1c(-c2ccccc2)oc2c(C(=O)OCCN3CCCCC3)cccc2c1=O` [Flavoxate hydrochloride]: in assay [1], the glomerular separation was 1.17 ± 0.37. In assay [2], this compound gave a glomerular width of 1.08 ± 0.037. Moreover, the “fraction of imaged embryos annotated” value in assay [3] worked out at 0.75. For the same compound, the “pronephric angle neck segment” value in assay [4] came out at 1.06 ± 0.02.

As to `Cc1cc2c(s1)Nc1ccccc1N=C2N1CCN(C)CC1` [Olanzapine], the glomerular separation in assay [1] was determined as 0.786 ± 0.41. Moreover, the glomerular width in assay [2] turned out to be 0.925 ± 0.034. In addition, the “fraction of imaged embryos annotated” value in assay [3] is 0.917. Moreover, the “pronephric angle neck segment” value in assay [4] stood at 1.01 ± 0.041.

For the compound `CN(C)CCc1c[nH]c2ccc(Cn3cncn3)cc12` [Rizatriptan benzoate], the glomerular separation in assay [1] amounted to 0.941 ± 0.29. This compound also returned a glomerular width in assay [2] of 1.01 ± 0.025. The “fraction of imaged embryos annotated” value in assay [3] worked out at 0.5. Further, the “pronephric angle neck segment” value in assay [4] turned out to be 1.02 ± 0.07.

Compound `CCCC(C(=O)OCCN(CC)CC)(c1ccccc1)c1ccccc1` [Proadifen hydrochloride] gave a glomerular separation in assay [1] of 0.771 ± 0.16. In assay [2], this compound registered a glomerular width of 1.09 ± 0.071. The “fraction of imaged embryos annotated” value in assay [3] was determined as 0.889. Moreover, the “pronephric angle neck segment” value in assay [4] came to 1.03 ± 0.037.

The compound `CC(C)(C)NC[C@H](O)COc1cccc2c1CCCC2=O` [(-) -Levobunolol hydrochloride] returned a glomerular separation in assay [1] of 0.705 ± 0.17. Moreover, in assay [2], the glomerular width amounted to 1.07 ± 0.0039. Moreover, in assay [3], the “fraction of imaged embryos annotated” value came to 0.917. Also, the “pronephric angle neck segment” value in assay [4] is 0.944 ± 0.052.

Regarding `COc1ccc(-c2cc(=S)ss2)cc1` [Anethole-trithione], the glomerular separation in assay [1] worked out at 1.04 ± 0.42. Also, the glomerular width in assay [2] stood at 0.886 ± 0.027. The “fraction of imaged embryos annotated” value in assay [3] was determined as 0.909. The “pronephric angle neck segment” value in assay [4] stood at 1.04 ± 0.066.

For the compound `CC(=O)N[C@@H](CC(C)C)C(=O)O` [N-Acetyl-L-leucine], the glomerular separation in assay [1] amounted to 1.02 ± 0.21. This compound returned a glomerular width in assay [2] of 1.075 ± 0.0078. In addition, in assay [3], the “fraction of imaged embryos annotated” value was found to be 0.917. Moreover, the “pronephric angle neck segment” value in assay [4] stood at 0.993 ± 0.013.

Compound `Clc1ccc(CCC(Cn2ccnc2)Sc2c(Cl)cccc2Cl)cc1` (stereo unspecified) [Butoconazole nitrate] returned a glomerular separation in assay [1] of 2.43 ± 1.2. In addition, the glomerular width in assay [2] was found to be 0.767 ± 0.047. In addition, the “fraction of imaged embryos annotated” value in assay [3] worked out at 0. Moreover, the “pronephric angle neck segment” value in assay [4] turned out to be 1.25 ± 0.056.

Compound `CC(=O)O[C@]1(C(C)=O)CC[C@H]2[C@@H]3C=C(Cl)C4=CC(=O)[C@@H]5C[C@@H]5[C@]4(C)[C@H]3CC[C@@]21C` [Cyproterone acetate] yielded a glomerular separation in assay [1] of 1.2 ± 0.46. The glomerular width in assay [2] was determined as 0.931 ± 0.028. In addition, the “fraction of imaged embryos annotated” value in assay [3] was determined as 0.917. Further, in assay [4], the “pronephric angle neck segment” value amounted to 0.977 ± 0.017.

In assay [1], `CCCCNc1ccc(C(=O)OCCN(C)C)cc1` showed a glomerular separation of 1.01 ± 0.33. The compound further returned a glomerular width in assay [2] of 0.959 ± 0.096. Besides, the “fraction of imaged embryos annotated” value in assay [3] stood at 0.833. The “pronephric angle neck segment” value in assay [4] is 1.057 ± 0.0014.

Turning to `COc1ccc2c(c1)c(CC(=O)OCC(=O)O)c(C)n2C(=O)c1ccc(Cl)cc1` [Acemetacin], the glomerular separation in assay [1] was determined as 1.28 ± 0.69. The compound further had a glomerular width in assay [2] of 1.04 ± 0.027. In assay [3], the “fraction of imaged embryos annotated” value amounted to 0.917. Moreover, the “pronephric angle neck segment” value in assay [4] amounted to 1.08 ± 0.039.
